Among the data in paper PMC11006913 are binding signal values, retold here.

Holding throughout (assay): PBM; 200 nM protein, PBS
What all share (conditions): dsDNA, one strand shown

Assay [1] deals with T1, SIX6 (Homo sapiens, UniProt O95475 114-200, L167I).
T1 sequence: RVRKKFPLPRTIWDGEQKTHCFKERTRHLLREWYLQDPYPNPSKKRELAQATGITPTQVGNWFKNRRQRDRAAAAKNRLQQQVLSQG

Assay [2] deals with T2, SIX6 (Homo sapiens, UniProt O95475 114-200, L143V).
T2 sequence: T1 sequence with L30V, I54L

Assay [3] concerns the target T3, SIX6 (Homo sapiens, UniProt O95475 114-200, H141N).
T3 sequence: T1 sequence with H28N, I54L

Assay [4] deals with T4, SIX6 (Homo sapiens, UniProt O95475 114-200, T165P).
T4 sequence: T1 sequence with T52P, I54L

Assay [5] addresses T5, SIX6 (Homo sapiens, UniProt O95475 114-200, L167M).
T5 sequence: T1 sequence with I54M

The target in assay [6] is T6, SIX6 (Homo sapiens, UniProt O95475 114-200, L143M).
T6 sequence: T1 sequence with L30M, I54L

In assay [7] the target is T7, SIX6 (Homo sapiens, UniProt O95475 114-200, L143I).
T7 sequence: T1 sequence with L30I, I54L

The target of assay [8] is T8, SIX6 (Homo sapiens, UniProt O95475 114-200, T165G).
T8 sequence: T1 sequence with T52G, I54L

Assay [9] concerns the target T9, SIX6 (Homo sapiens, UniProt O95475 114-200, T139Q).
T9 sequence: T1 sequence with T26Q, I54L

Assay [10] has as its target T10, SIX6 (Homo sapiens, UniProt O95475 114-200, T165A).
T10 sequence: T1 sequence with T52A, I54L

Assay [11] deals with T11, SIX6 (Homo sapiens, UniProt O95475 114-200, L167V).
T11 sequence: T1 sequence with I54V

The target of assay [12] is T12, SIX6 (Homo sapiens, UniProt O95475 114-200).
T12 sequence: T1 sequence with I54L

Assay [13] addresses T13, SIX6 (Homo sapiens, UniProt O95475 114-200, T165I).
T13 sequence: T1 sequence with T52I, I54L

Numbering of substitutions follows the chain as printed.

As for CGCGGCCA, the binding signal with SIX6 [1] is 8.81 upbm affinity estimate (log intensity, higher = more binding, comparable within an allelic series); with SIX6 [2], 8.96 upbm affinity estimate (log intensity, higher = more binding, comparable within an allelic series); in the assay with SIX6 [3] it was 8.88 upbm affinity estimate (log intensity, higher = more binding, comparable within an allelic series); with SIX6 [4] it was 8.99 upbm affinity estimate (log intensity, higher = more binding, comparable within an allelic series); in the assay with SIX6 [5] it was 8.82 upbm affinity estimate (log intensity, higher = more binding, comparable within an allelic series); in the assay with SIX6 [6] it was 8.81 upbm affinity estimate (log intensity, higher = more binding, comparable within an allelic series). The binding signal with SIX6 [7] is 8.93 upbm affinity estimate (log intensity, higher = more binding, comparable within an allelic series); in the assay with SIX6 [8] it was 8.87 upbm affinity estimate (log intensity, higher = more binding, comparable within an allelic series); in the assay with SIX6 [9], 8.91 upbm affinity estimate (log intensity, higher = more binding, comparable within an allelic series); with SIX6 [10], 8.86 upbm affinity estimate (log intensity, higher = more binding, comparable within an allelic series); in the assay with SIX6 [11], 8.96 upbm affinity estimate (log intensity, higher = more binding, comparable within an allelic series); with SIX6 [12], 8.84 upbm affinity estimate (log intensity, higher = more binding, comparable within an allelic series). Also, in the assay with SIX6 [13], the binding signal is 8.87 upbm affinity estimate (log intensity, higher = more binding, comparable within an allelic series).

As to GCAAAGCC, the binding signal with SIX6 [1] was 8.97 upbm affinity estimate (log intensity, higher = more binding, comparable within an allelic series); with SIX6 [2], 8.93 upbm affinity estimate (log intensity, higher = more binding, comparable within an allelic series); with SIX6 [3] it was 8.96 upbm affinity estimate (log intensity, higher = more binding, comparable within an allelic series); in the assay with SIX6 [4], 9 upbm affinity estimate (log intensity, higher = more binding, comparable within an allelic series); in the assay with SIX6 [5], 9.02 upbm affinity estimate (log intensity, higher = more binding, comparable within an allelic series); with SIX6 [6] it was 8.9 upbm affinity estimate (log intensity, higher = more binding, comparable within an allelic series). The binding signal in the assay with SIX6 [7] is 8.91 upbm affinity estimate (log intensity, higher = more binding, comparable within an allelic series); in the assay with SIX6 [8], 8.9 upbm affinity estimate (log intensity, higher = more binding, comparable within an allelic series); with SIX6 [9], 9 upbm affinity estimate (log intensity, higher = more binding, comparable within an allelic series); with SIX6 [10], 8.93 upbm affinity estimate (log intensity, higher = more binding, comparable within an allelic series); with SIX6 [11], 8.94 upbm affinity estimate (log intensity, higher = more binding, comparable within an allelic series); with SIX6 [12] it was 8.98 upbm affinity estimate (log intensity, higher = more binding, comparable within an allelic series). The binding signal with SIX6 [13] was 8.92 upbm affinity estimate (log intensity, higher = more binding, comparable within an allelic series).

Turning to GATCCGGA, the binding signal was 10.4 upbm affinity estimate (log intensity, higher = more binding, comparable within an allelic series) in the assay with SIX6 [1]; 9.71 upbm affinity estimate (log intensity, higher = more binding, comparable within an allelic series) with SIX6 [2]; 10.2 upbm affinity estimate (log intensity, higher = more binding, comparable within an allelic series) with SIX6 [3]; 9.25 upbm affinity estimate (log intensity, higher = more binding, comparable within an allelic series) in the assay with SIX6 [4]; 9.87 upbm affinity estimate (log intensity, higher = more binding, comparable within an allelic series) in the assay with SIX6 [7]; 10.4 upbm affinity estimate (log intensity, higher = more binding, comparable within an allelic series) in the assay with SIX6 [8]. For the same sequence, the binding signal in the assay with SIX6 [9] is 10.7 upbm affinity estimate (log intensity, higher = more binding, comparable within an allelic series); with SIX6 [10], 10.3 upbm affinity estimate (log intensity, higher = more binding, comparable within an allelic series); with SIX6 [11], 10.3 upbm affinity estimate (log intensity, higher = more binding, comparable within an allelic series); with SIX6 [12], 10.4 upbm affinity estimate (log intensity, higher = more binding, comparable within an allelic series); with SIX6 [13] it was 10.2 upbm affinity estimate (log intensity, higher = more binding, comparable within an allelic series).

Regarding GATACCCC, the binding signal with SIX6 [1] was 11.5 upbm affinity estimate (log intensity, higher = more binding, comparable within an allelic series); with SIX6 [2], 10.4 upbm affinity estimate (log intensity, higher = more binding, comparable within an allelic series); in the assay with SIX6 [3], 11.5 upbm affinity estimate (log intensity, higher = more binding, comparable within an allelic series); in the assay with SIX6 [4], 9.41 upbm affinity estimate (log intensity, higher = more binding, comparable within an allelic series); with SIX6 [5], 11 upbm affinity estimate (log intensity, higher = more binding, comparable within an allelic series); with SIX6 [6], 11.2 upbm affinity estimate (log intensity, higher = more binding, comparable within an allelic series). In addition, the binding signal with SIX6 [7] was 10.5 upbm affinity estimate (log intensity, higher = more binding, comparable within an allelic series); with SIX6 [8] it was 11.6 upbm affinity estimate (log intensity, higher = more binding, comparable within an allelic series); with SIX6 [9] it was 11.4 upbm affinity estimate (log intensity, higher = more binding, comparable within an allelic series); with SIX6 [10], 11.3 upbm affinity estimate (log intensity, higher = more binding, comparable within an allelic series); in the assay with SIX6 [11], 11.2 upbm affinity estimate (log intensity, higher = more binding, comparable within an allelic series); in the assay with SIX6 [12], 11.3 upbm affinity estimate (log intensity, higher = more binding, comparable within an allelic series). The binding signal with SIX6 [13] was 11.2 upbm affinity estimate (log intensity, higher = more binding, comparable within an allelic series).
